Screening results: PubChem, National Center for Advancing Translational Sciences (NCATS)
Lassa entry inh: Lassa virus entry inhibition. Lassa virus pseudotype entry inhibition, cell reporter. Potency, µM (doses to about 37.9 µM), for inactives: at the top dose activity change, negative = inhibition, most hits filed as inhibitors. 300,000 tested, 1.2% active. AID 540256; calls by dose curve; tested in HEK293 cells; further: potency means the concentration at half of the fitted maximal effect; on the % scale 0 is the no-effect control and ±100 the full control effect; nearly all actives have a fitted effect of over 50% in size
Cycloheximide cs: affects cycloheximide protein synthesis inhibition readout, counter-screen; cell reporter, cycloheximide protein synthesis inhibition counterscreen; max response, %; 300,000 tested, 12% active; in the data active means max response mostly above about 13%, no sharp cut-off; inactive means mostly below about 14%; further: read at 38.3 µM for the half of the compounds with a filed dose; 0% is about no effect
FMDV inh: foot and mouth disease virus antiviral activity; FMDV antiviral cell-based qHTS; 410,000 tested, 1.2% active; AID 1159524; Potency, µM (doses to about 57.9 µM), without a hit: top-dose activity change, negative = inhibition, most hits filed as inhibitors; calls by dose curve; tested in HEK293T cells; further: read-out not given here; potency means the concentration at half of the fitted maximal effect; on the % scale 0 is the no-effect control and ±100 the full control effect; nearly all actives have a fitted effect of over 45% in size
Marburg entry inh: Marburg virus entry inhibition; AID 540276; Potency, µM (titrated, usually from 37.8 µM), inactives show at the top dose activity change, negative = inhibition, usual class: inhibitors; Marburg virus pseudotyped entry inhibition, cell reporter; 300,000 tested, 1.8% active; calls by dose curve; tested in HEK293 cells; further: potency means the concentration at half of the fitted maximal effect; on the % scale 0 is the no-effect control and ±100 the full control effect
Shiga toxin inh: Shiga toxin inhibition; 290,000 tested, 9.2% active; AID 2315; Vero cells, Shiga toxin protein synthesis inhibition reporter; inhibition, % at 38.7 µM; in the data active means inhibition mostly above about 28%, no sharp cut-off; inactive means mostly below about 43%; further: 0% is about no effect
HCV inh: inhibitors of hepatitis C virus infection. AID 651820. 340,000 tested, 3.4% active. Huh7.5.1 HCVcc-Cre infection, luciferase reporter, 44 h. Potency, µM (series often up to 41.8 µM), for inactives: top-dose activity change, negative = inhibition, usual class: inhibitors; active means well fitted inhibition curve with a large enough effect; inconclusive means small, poorly fitted or top-dose-only effect, or another doubt; inactive means no such curve, though single readings can be large or run the other way; further: potency means the concentration at half of the fitted maximal effect; on the % scale 0 is the no-effect control and ±100 the full control effect
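HCVcc-Cre virus at an moi near 0.5 was added right after compound to cells cultured 4 h from seeding (1,000 cells/well). Luciferase activity was determined 44 h later, 15 min after substrate addition at RT.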
* hit, by the source's call; u = inconclusive; x = not tested or not shown; + = active, no number; [ ] = another dose, or the depositor's remark. Compounds with a hit are over-represented: about 13% of the library has one in this group of screens.

SMILES	Lassa entry inh	Cycloheximide cs	FMDV inh	Marburg entry inh	Shiga toxin inh	HCV inh
CN(C)C(CNc1ncnc2sc3c(c12)CCCC3)c1ccco1 (stereo not drawn)	1%	15*	-12%	u	20	u
COC(=O)C1=C(N)Oc2cc(C)n(C)c(=O)c2C1c1ccc(Cl)cc1 (stereo not drawn)	-11%	-3	-22%	-25%	-12	-33%
CCN(CC)Cc1c(O)ccc2cc(-c3nc4ccccc4n3C)c(=O)oc12	19%	11*	3%	-7%	9	0%
Cc1c(Cl)c([N+](=O)[O-])nn1CCCC(=O)Nc1cccnc1	x	8	-2%	x	-7	2%
CCCC(=O)Nc1nnc(SCC)s1	11%	19*	34%	3%	38*	33%
O=C1NCCC/C1=N/Nc1cc(F)ccc1F	x	36*	52%	x	42*	-22%
CCCCC(=O)Nc1ccc2c(c1)oc1ccccc12	u	25*	60%	-1%	73*	u
COC(=O)/C=C1\OCc2cc(OCc3ccccc3)ccc21	x	x	10%	x	x	x
COc1ccc(C(CNC(=O)c2ccc(Cl)c(S(=O)(=O)N3CCCC3)c2)N2CCCC2)cc1 (stereo not drawn)	x	x	-26%	x	x	u
COc1ccc(/C=N/NC(=O)c2ccc(O)cc2)cc1CN1CCCc2ccccc21	u	11	40µM*	-25%	16	u
Cc1ccc(N2C(=O)c3ccccc3NC2C(C)Cc2ccc3c(c2)OCO3)cc1 (stereo not drawn)	-26%	18*	-8%	u	48*	u
c1ccc(OCc2nc(-c3ccncc3)no2)cc1	u	50*	49%	1%	110*	2%
Cc1cc2ccc3ccccc3c2cc1CN(C)C	6%	33*	0%	u	60*	u
CCOC(=O)N1CCN(C(=O)/C(=C/c2ccccc2OC)NC(=O)c2ccccc2)CC1	u	-1	31%	13%	1	6%
O=C1Nc2ccccc2/C1=C\C(=O)c1ccccc1	x	12	32µM*	x	21	17%
COc1ccc(-c2oc3cccnc3c2-c2ccc(OC)nc2)cc1	x	25*	u	x	22*	u
Cc1ccc(Cl)cc1NC(=O)N1CCN(C)c2ncccc21	-21%[46.1 µM]	x	0%	1%[46.1 µM]	x	x
CN1CCCN(C(=O)CC2(CC(=O)O)CCCCC2)CC1	-28%	0	-12%	-1%	-6	9%
COC(=O)c1ccc(NC(=O)CCn2c(=O)oc3ccccc32)cc1	18%	29*	13%	25%	40*	-10%
CCn1cnc2c(Nc3cccc(Cl)c3)nc(N[C@@H]3CCCC[C@@H]3N)nc21	8.2µM*	x	x	12µM*	x	x
CS(=O)(=O)Nc1ccc(C(=O)NCCSCc2ccccc2)cc1	10%[46.1 µM]	-1	-18%	-3%[46.1 µM]	-8	2%
CCCn1c(SCC(=O)NCc2ccco2)nc2c1c(=O)n(C)c(=O)n2C	0%	-1	-4%	15%	-8	6%
O=C(Nc1ccc(F)cc1)Nc1nnc(SCC(=O)N2CCCCC2)s1	20%[46.1 µM]	x	-17%	x	x	x
Cn1c2ccccc2c2nnc(SCC(=O)Nc3cccc(O)c3)nc21	x	11*	15%	x	23	-26%
O=C(/C=C/c1ccc([N+](=O)[O-])cc1)NCc1cccs1	u	38*	-13%	u	13*	3%
SMILES	Lassa entry inh	Cycloheximide cs	FMDV inh	Marburg entry inh	Shiga toxin inh	HCV inh
O=C(COC(=O)C1CC1)NCCc1ccccc1	-1%	x	25%	2%	x	27%
Cc1cc(OCC(=O)O/N=C(\N)c2ccccc2)cc(C)c1Cl	23%	5	x	20%	9	-20%
C(=N\Nc1nc2ccccc2[nH]1)/c1cccc2nccnc12	u	31*	16%	u	29	u
Cc1oc(-c2ccc(Cl)cc2)nc1CN1CCC(C(=O)NCCCN2CCCC(C)C2)CC1 (stereo not drawn)	x	-2	-22%	x	-5	1.8µM*
O=C(Nc1nnc([C@H]2C[C@H](O)[C@@H](CO)O2)s1)Nc1ccccc1C(F)(F)F	x	x	-6%	x	x	x
O=C(NCc1cccs1)Nc1cccc(Cl)c1	3%	x	70%	-8%[46.1 µM]	x	-14%
CC(C)c1nc(N2CCOCC2)c(C#N)c2c1CCCC2	-30%	-4	u	u	-10	7.1µM*
Cc1cc(C(F)F)n2nc(C(=O)Nc3c(F)cc(F)cc3Br)nc2n1	14%	-3	u	13%[46.1 µM]	-6	10%
COCCN1Cc2cccc(C(=O)Nc3cc(OC)ccc3OC)c2C1=O	-19%	-1	-16%	u	-14	8%
O=C1C2C3C=CC(CC3)C2C(=O)N1c1ccc(Cl)cc1Cl (stereo not drawn)	x	1	-7%	x	-8	13%
O=C(COC(=O)c1c(Cl)cccc1Cl)NC1CCCCCCC1	x	x	16%	x	x	u
COc1cccc(NC(=O)COC(=O)c2c(F)cccc2Cl)c1	-37%	37*	49%	u	95*	-22%
COc1ccc(Cc2nc(-c3ccc(-n4cccc4)cc3)no2)cc1	2%	4	-9%	4%	2	-11%
COc1cccc2cc(C(=O)Nc3ccccc3C)/c(=N/O)oc12	x	28*	22%	x	89*	9%
CCn1cc(CNC(=O)/C=C/c2cnn(C)c2)c(C)n1	u	-1	-11%	5%	14	25%
Cc1cccc2c1cnn2C(=O)CCC(=O)N1CCC(C)CC1	x	7	18%	x	12	-18%
CN(C)S(=O)(=O)c1ccc(NC(=O)C2COc3ccccc3O2)cc1 (stereo not drawn)	x	11*	21%	x	28	13%
N#Cc1nc(Cc2ccccc2)oc1NCc1ccccc1	-4%	28*	2%	u	+	12%
c1ccc(COc2cccc(CNn3cnnc3)c2)cc1	-5%	-4	x	23%	1	15%
Cc1cc(C)c(C#N)c(Cl)n1	3%	5	0%	u	-7	20%
Cc1cc(C)nc(SCC(=O)c2ccc(F)cc2)n1	x	17*	36%	x	31*	-9%
CCS(=O)(=O)N1CCCc2cc(C(=O)Nc3cc([N+](=O)[O-])ccc3C)ccc21	-10%[46.1 µM]	x	28µM*	-9%[46.1 µM]	x	x
COc1ccccc1-c1c(NC(=O)c2ccco2)n(C)c2ccccc2c1=O	-8%[46.1 µM]	18*	-4%	u	36*	10%
CCCCc1nnc(NC(=O)C=C(C)C)s1	-9%	5	26%	0%	19	-5%
